Test results as given in PubChem BioAssay (EPA / NIEHS).
Inconclusive results are not listed. Calls of active or inactive are those of the source. Rule for the calls, unless noted: active = hit-call score of the fitted dose curve at least 0.9, where 1 is the maximum; inconclusive = response in the unintended direction; inactive = score below 0.9.

Legend:
[1] = Tanguay_ZF_120hpf_SOMI_legacy: (Legacy) Oregon State University Tanguay Lab 120 Hour Post-fertilization zebrafish Assay for Somite Malformation (AID 2283647)
How it was run: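 Somitogenesis defects are recorded as binary calls in whole larvae at 120 hpf after continuous static chemical exposure starting at 6 hpf in dechorionated 5D embryos. DMSO serves as negative control and baseline.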

[2] = Tanguay_ZF_120hpf_PFIN_legacy: (Legacy) Oregon State University Tanguay Lab 120 Hour Post-fertilization zebrafish Assay for Pectoral Fin Malformation (AID 2283648);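 note: each larva judged yes or no for fin defect by brightfield with dead larvae skipped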
How it was run: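 Dechorionated Tropical 5D wild-type zebrafish embryos, one per well, statically exposed from 6 to 120 hpf at 28C with 0.64% DMSO final. Pectoral fin malformation scored present/absent by brightfield at 120 hpf; not scored in dead embryos.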

[3] = Tanguay_ZF_120hpf_CFIN_legacy: (Legacy) Oregon State University Tanguay Lab 120 Hour Post-fertilization zebrafish Assay for Caudal Fin Malformation (AID 2283649)
How it was run: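 Single dechorionated 5D wild-type embryos are dosed at 6 hpf (final DMSO 0.64%) and held statically at 28C. Caudal fin malformation is recorded as present or absent at 120 hpf under brightfield, excluding dead embryos.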

[4] = Tanguay_ZF_120hpf_PIG_legacy: (Legacy) Oregon State University Tanguay Lab 120 Hour Post-fertilization zebrafish Assay for Pigmentation Malformation (AID 2283650)
How it was run: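 Dechorionated Tropical 5D wild-type embryos, one per well from 6 hpf, statically exposed at 28C in the dark until 120 hpf, 0.64% DMSO final. Pigmentation scored present/absent by brightfield microscopy; dead embryos not scored; fitted versus DMSO.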

[5] = Tanguay_ZF_120hpf_CIRC_legacy: (Legacy) Oregon State University Tanguay Lab 120 Hour Post-fertilization zebrafish Assay for Circulatory Malformation (AID 2283651)
How it was run: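 Tropical 5D wild-type embryos, dechorionated with pronase at 4 hpf, were placed singly in wells at 6 hpf and exposed statically at 28C to 120 hpf (0.64% DMSO final). Circulatory malformation was scored present/absent by brightfield microscopy.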

[6] = Tanguay_ZF_120hpf_SWIM_legacy: (Legacy) Oregon State University Tanguay Lab 120 Hour Post-fertilization zebrafish Assay for Swim Bladder Malformation (AID 2283654);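 note: swim bladder malformation in each larva scored yes or no under brightfield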
How it was run: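 Dechorionated wild-type Tropical 5D zebrafish embryos, one per well from 6 hpf, were statically exposed at 28C until 120 hpf in 0.64% DMSO. Swim bladder malformation scored as present/absent by brightfield microscopy; not scored in dead larvae.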

[7] = Tanguay_ZF_120hpf_TRUN_legacy: (Legacy) Oregon State University Tanguay Lab 120 Hour Post-fertilization zebrafish Assay for Truncated Body (AID 2283655)
How it was run: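 Single dechorionated zebrafish embryos received test chemical from 6 hpf in 0.64% DMSO, kept at 28C. At 120 hpf, brightfield inspection noted any truncated body.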

[8] = Tanguay_ZF_120hpf_NC_legacy: (Legacy) Oregon State University Tanguay Lab 120 Hour Post-fertilization zebrafish Assay for Notochord and Tail Malformation (AID 2283656)
How it was run: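 Dechorionated 5D zebrafish, 1/well from 6 hpf; static exposure to 120 hpf, 28C, sealed, dark; final DMSO 0.64% v/v. NC scored binary (present/absent); dead embryos not scored. Fit vs DMSO baseline, gain direction.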

[9] = Tanguay_ZF_120hpf_TR_legacy: (Legacy) Oregon State University Tanguay Lab 120 Hour Post-fertilization zebrafish Assay for Touch Response (AID 2283667)
How it was run: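 Tropical 5D wild-type zebrafish embryos statically exposed to 120 hpf at 28°C, sealed and dark-covered, 0.64% DMSO final; touch response scored as present/absent by brightfield microscopy at 120 hpf. Trimethyltin chloride 5 uM positive control; dead embryos not scored.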

[10] = Tanguay_ZF_120hpf_ActivityScore_legacy: (Legacy) Oregon State University Tanguay Lab 120 Hour Post-fertilization zebrafish Assay Score for Activity (AID 2283742)
How it was run: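 Dechorionated Tropical 5D embryos, one per well from 6 hpf, statically exposed to 120 hpf at 28 °C in 0.64% DMSO. Mortality and malformations scored binary by brightfield microscopy; activity score combines 18 endpoints, fitted positively versus DMSO.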

[11] = CCTE_Padilla_ZF_144hpf_TERATOSCORE: (Legacy) CCTE's 144 Hour Post-fertilization zebrafish Assay Teratoscore, Padilla Lab (AID 2283679; active = hit-call score of the fitted dose curve at least 0.9, where 1 is the maximum; inactive = score below 0.9;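 for AC50: zebrafish embryos with chorions exposed by immersion from 6-8 hpf to 5 dpf with daily renewal; teratogenicity score from eye scoring of death hatching and malformations at 144 hpf; higher score means more developmental defects relative to DMSO baseline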)
How it was run: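 Larvae scored by eye at 144 hpf for death, hatching and malformations after a day in clean Hanks'. Before that, daily-renewed exposure at 80 uM (0.4% DMSO, 26C) from roughly 6-8 hpf through 5 dpf, 4 embryos per chemical.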

[12] = STM_H9_OrnithineISnorm_perc: Stemina devTOX quickPredict H9 human embryonic stem cell (hESC)-based Assay for Ornithine (ORN) Metabolite Biomarker, Normalized (AID 2283712; active = hit-call score of the fitted dose curve at least 0.9, where 1 is the maximum; inactive = score below 0.9;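 note: ornithine released into spent medium during last day measured by mass spectrometry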)
How it was run: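 Undifferentiated pluripotent H9 hESCs were exposed to compound for 72h, with media and compound replaced every 24h. Ornithine in final 24-h conditioned media was measured by UPLC-HRMS, normalized to 13C-labeled spike-in standard and to median 0.1% DMSO control.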

[13] = STM_H9_CystineISnorm_perc: Stemina devTOX quickPredict H9 human embryonic stem cell (hESC)-based Assay for Cystine (CYSS) Metabolite Biomarker, Normalized (AID 2283713; active = hit-call score of the fitted dose curve at least 0.9, where 1 is the maximum; inactive = score below 0.9)
How it was run: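 Undifferentiated H9 hESCs were exposed to compound for 72h, with medium and compound replaced every 24h. Final-24h conditioned medium was deproteinized and analyzed by UPLC-HRMS. Cystine EIC area was normalized to spiked C13 standard and 0.1% DMSO median.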

[14] = STM_H9_OrnCyssISnorm_ratio: Stemina devTOX quickPredict H9 human embryonic stem cell (hESC)-based Assay for Ornithine (ORN):Cystine (CYSS) Ratio (AID 2283714)
How it was run: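 Undifferentiated H9 hESCs exposed 72 h, media and compound replaced every 24 h; final 24-h conditioned media deproteinized and analysed by UPLC-HRMS against C13 spike-ins. Value is the internal-standard-normalized ORN/CYSS ratio versus 0.1% DMSO.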

[15] = system: Thyroperoxidase (TPO), gene 54314; assay: CCTE_Simmons_AUR_rTPO: CCTE's Amplex UltraRed Assay for Thyroperoxidase (TPO) Inhibition, Simmons Lab (AID 2283662);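 for AC50: potency for loss of signal meaning inhibition of peroxidase activity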
How it was run: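 Rat thyroid microsomal TPO + 25 uM AUR in 200 mM K phosphate; cpd 5 nM–87.5 uM [final], 8 conc, 0.5% DMSO; 300 uM H2O2 starts rxn; 37C dark 30 min; endpoint FI 544/590 nm; n=3.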

[16] = CCTE_Simmons_CellTiterGLO_HEK293T: Viability Assessment in CCTE's Assays for Thyroperoxidase (TPO) Inhibition, Simmons Lab (AID 2283665)
How it was run: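 HEK293T cells in DMEM with 1% FBS were dosed with 8 concentrations (5 nM–87.5 uM final, 0.5% DMSO) for 24 hr at 37C; ATP content was read by CellTiter-Glo luminescence, loss-of-signal versus DMSO, three biological replicates.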

Measured: AC50

Nc1ccc([N+](=O)[O-])cc1
not listed: [11] | [12] | [13] | [14] | [15] | [16]
inactive: all other assays above

COc1cc(C=O)cc2c1[C@H](COC(N)=O)[C@]1(OC(C)=O)ON2C[C@H]2[C@@H]1N2C(C)=O
active: [12] 0.00101 µM | [13] 0.0003 µM | [14] 0.000797 µM | [10] 23.4 µM
not listed: [9] | [15] | [16]
inactive: all other assays above

O=P(OCCCl)(OCCCl)OCCCl
inactive: [1] | [2] | [3] | [4] | [6] | [7] | [12] | [13] | [10]

Nc1ccc(Oc2ccc(N)cc2)cc1
active: [15] 0.831 µM | [12] 59.5 µM | [14] 50.2 µM
not listed: [7] | [11]
inactive: all other assays above

c1ccc2c(c1)oc1ccccc12
inactive: [1] | [2] | [3] | [4] | [5] | [7] | [8] | [9] | [10]

Clc1ccccc1Cl
not listed: [11] | [12] | [13] | [14] | [15] | [16]
inactive: all other assays above

CCCCCCCCOC(=O)c1ccc(C(=O)OCCCCCCCC)c(C(=O)OCCCCCCCC)c1
not listed: [11] | [12] | [13] | [14] | [15] | [16]
inactive: all other assays above

Cc1ccc(N=C=O)cc1N=C=O
active: [15] 16.9 µM
not listed: [4] | [6] | [11] | [12] | [13] | [14]
inactive: all other assays above

COC(=O)c1ccccc1N
not listed: [2] | [4] | [12] | [13] | [14]
inactive: all other assays above

CCCCCCCCn1sccc1=O
active: [11] 0.523 µM | [12] 43 µM | [13] 11.5 µM | [14] 22.4 µM | [10] 3.42 µM
not listed: [1] | [15] | [16]
inactive: all other assays above

CCNS(=O)(=O)C(F)(F)C(F)(F)C(F)(F)C(F)(F)C(F)(F)C(F)(F)C(F)(F)C(F)(F)F
inactive: [5] | [8]
active: [1] 9.56 µM | [2] 48.4 µM | [4] 46.8 µM | [9] 17 µM | [11] 43.5 µM | [10] 31.2 µM

O=C(N[C@H](c1ccccc1)[C@@H]1CN2CCC1CC2)c1c(Cl)ccc(C(F)(F)F)c1Cl
active: [9] 0.968 µM | [11] 50.8 µM | [10] 28.3 µM
inactive: [2] | [4]
